The nature of assay [1]: qHTS assay to test for compound auto fluorescence at 535 nm (green) in HEK293 cells (AID 720680). In general terms: In qHTS, concentration-response curves come from the screen itself.
A short description of assay [2]: qHTS assay to test for compound auto fluorescence at 460 nm (blue) in HEK293 cell free culture (AID 720681). The essentials:
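Blue fluorescence (Ex 405/Em 460 nm, triamterene-equivalent) was read immediately after pin transfer of compound or DMSO into medium (DMEM, 10% FBS) without cells.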

Assay [3] is described as follows: qHTS assay to test for compound auto fluorescence at 460 nm (blue) in HepG2 cell free culture (AID 720685). The essentials: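 Cell-free plates of MEM plus 10% FBS received 23 nL compound or DMSO vehicle; blue-channel (405/460 nm) intensity scored against triamterene as reference fluorophore.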
Assay [4] in a line: qHTS assay to test for compound auto fluorescence at 535 nm (green) in HepG2 cell free culture (AID 720686).
Assay [5] in a line: qHTS assay to test for compound auto fluorescence at 460 nm (blue) in HepG2 cells (AID 720687). The essentials:
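Blue-channel autofluorescence (Ex/Em 405/460 nm, triamterene-equivalent) was measured after 1 hr compound exposure at 37 C, 5% CO2. Cells were HepG2, plated overnight at 37 C in MEM plus 10% FBS.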

The nature of assay [6]: qHTS assay for identifying genotoxic compounds that show differential cytotoxicity against isogenic chicken DT40 cell lines with known DNA damage response pathways - wild type cell line (AID 743012). Further: nearly all actives have a fitted effect of over 60% in size. Further: potency means the concentration at half of the fitted maximal effect. The essentials:
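Luminescent ATP viability signal (CellTiter-Glo, 30 min RT) recorded after wild type DT40 cells were incubated with compounds for 40 h at 37 C/5% CO2.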

The nature of assay [7]: qHTS assay to identify small molecule antagonists of the androgen receptor (AR) signaling pathway - cell viability counter screen (AID 743033; further: nearly all actives have a fitted effect of over 45% in size; further: potency means the concentration at half of the fitted maximal effect).
The target in assay [8] is Androgen receptor (Homo sapiens) (UniProt P10275). As to the kind of experiment: qHTS assay to identify small molecule agonists of the androgen receptor (AR) signaling pathway using the MDA cell line (AID 743040; further: nearly all actives have a fitted effect of over 20% in size). The essentials: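 Luciferase agonist assay: 16 h compound exposure at 37C without CO2 in MDA-kb2 AR-luc cells, whose MMTV promoter responds to both AR and GR. Luminescence measured after 30 min room-temperature incubation with ONE-Glo.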

The nature of assay [9]: qHTS assay to test for compound auto fluorescence at 535 nm (green) in HEK293 cell free culture (AID 720682). The essentials:
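No cells present: wells hold DMEM supplemented with 10% FBS, into which compound or vehicle is pinned. Green emission is then recorded (485 nm excitation, 535 nm emission) and scaled to fluorescein.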

Assay [10] in a line: qHTS assay to test for compound auto fluorescence at 590 nm (red) in HEK293 cell free culture (AID 720683). Summed up:
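Red-channel autofluorescence of compounds in culture medium (DMEM, 10% FBS), no cells, measured at 540/590 nm. Rose Bengal sodium is the reference fluorophore for equivalence.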

Assay [11] is described as follows: qHTS assay to test for compound auto fluorescence at 590 nm (red) in HepG2 cell free culture (AID 720684). The essentials: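 Cell-free; medium MEM + 10% FBS; compound or DMSO added by pintool; read Ex 540/Em 590 nm; Rose Bengal sodium as red reference fluorophore.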
The target in assay [12] is Glucocorticoid receptor (Homo sapiens) (UniProt P04150). As to the kind of experiment: qHTS assay to identify small molecule agonists of the glucocorticoid receptor (GR) signaling pathway (AID 720691; active means well fitted activation curve with a large enough effect in the signal ratio in the repeat runs, not every such curve was filed as active; the % refers to the signal ratio). The note with it: GR-bla HeLa, beta-lactamase reporter ratio, 18 h; activation: at 62.4 µM (top of the series). The essentials: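 Cells: GR-bla HeLa, endogenous GR with stably integrated GRE-beta-lactamase reporter. Treatment 18 h, 37 C, compounds delivered in DMSO. Detection via LiveBLAzer B/G FRET substrate, 2 h RT, fluorescence intensity.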

Assay [13] has the same target. As to the kind of experiment: qHTS assay to identify small molecule antagonists of the glucocorticoid receptor (GR) signaling pathway (AID 720692; active means well fitted inhibition curve with a large enough effect in the signal ratio in the repeat runs, not every such curve was filed as active; the % refers to the signal ratio). Summed up:
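Quantitative HTS in antagonist format: HeLa cells expressing endogenous GR and a stably integrated GRE-bla reporter, stimulated with 5 nM dexamethasone (final) alongside test compounds for 18 h.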

Assay [14] is described as follows: qHTS assay to identify small molecule antagonists of the glucocorticoid receptor (GR) signaling pathway - cell viability counter screen (AID 720693). Further: nearly all actives have a fitted effect of over 55% in size.
The nature of assay [15]: qHTS assay for identifying genotoxic compounds that show differential cytotoxicity against isogenic chicken DT40 cell lines with known DNA damage response pathways - Rev3 mutant cell line (AID 743014). Further: nearly all actives have a fitted effect of over 55% in size. Further: potency means the concentration at half of the fitted maximal effect.
Assay [16] is described as follows: qHTS assay for identifying genotoxic compounds that show differential cytotoxicity against isogenic chicken DT40 cell lines with known DNA damage response pathways - Rad54/Ku70 mutant cell line (AID 743015). Further: nearly all actives have a fitted effect of over 60% in size. Further: potency means the concentration at half of the fitted maximal effect.
The nature of assay [17]: qHTS assay to identify small molecule antagonists of the androgen receptor (AR) signaling pathway using the MDA cell line - cell viability counter screen (AID 743041; further: nearly all actives have a fitted effect of over 45% in size). The essentials:
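Viability read by CellTiter-Fluor fluorescence in the same wells as the antagonist screen, added after 15.5 h of a 16 h, 37C exposure. Human breast carcinoma MDA-kb2 AR-luc cells, compounds co-dosed with agonist R1881.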

Assay [18] deals with Androgen receptor (Homo sapiens) (UniProt P10275). Put plainly: qHTS assay to identify small molecule antagonists of the androgen receptor (AR) signaling pathway (AID 743035; active means well fitted inhibition curve with a large enough effect in the signal ratio in the repeat runs, not every such curve was filed as active; the % refers to the signal ratio). Summed up:
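Quantitative HTS of the Tox21 10K library used HEK293 AR-UAS-bla cells stimulated with R1881 alongside compound for 16 h at 37C, followed by beta-lactamase FRET detection (LiveBLAzer B/G, 2 h, RT).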

For assay [19] the target is unchanged. Put plainly: qHTS assay to identify small molecule agonists of the androgen receptor (AR) signaling pathway (AID 743036; active means well fitted activation curve with a large enough effect in the signal ratio in the repeat runs, with a control signal flat, not every such curve was filed as active; the % refers to the signal ratio). Summed up: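 Quantitative HTS of the Tox21 10K library in HEK293 cells bearing a stably integrated UAS-controlled beta-lactamase reporter. Compound exposure lasted 16 h at 37C. Reporter activity was detected by FRET substrate fluorescence after 2 h at room temperature.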

Assay [20] shares this target. As to the kind of experiment: qHTS assay to identify small molecule antagonists of the androgen receptor (AR) signaling pathway using the MDA cell line (AID 743042; further: nearly all actives have a fitted effect of over 55% in size). Summed up: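 Antagonist mode: compounds plus R1881 agonist added to MDA-kb2 AR-luc cells, incubated 16 h at 37C. Luciferase reporter luminescence quantified, with multiplexed CellTiter-Fluor readout for cell viability.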

Values joined by “and” are separate entries in the source; they are usually repeats but may differ in a detail not shown here. Equal values may be shown once. Inconclusive results are not listed. Active and inactive are the calls of the source. Unless noted, the call rests on the fitted dose curve; in most records, active means well fitted curve in the direction sought with a large enough effect in the repeat runs; inconclusive means weak or mixed curves; inactive means no such curve, though single readings can be large; an effect the other way counts as inactive or inconclusive.

Sequence of Glucocorticoid receptor (Homo sapiens) (P04150 whole entry, looked up): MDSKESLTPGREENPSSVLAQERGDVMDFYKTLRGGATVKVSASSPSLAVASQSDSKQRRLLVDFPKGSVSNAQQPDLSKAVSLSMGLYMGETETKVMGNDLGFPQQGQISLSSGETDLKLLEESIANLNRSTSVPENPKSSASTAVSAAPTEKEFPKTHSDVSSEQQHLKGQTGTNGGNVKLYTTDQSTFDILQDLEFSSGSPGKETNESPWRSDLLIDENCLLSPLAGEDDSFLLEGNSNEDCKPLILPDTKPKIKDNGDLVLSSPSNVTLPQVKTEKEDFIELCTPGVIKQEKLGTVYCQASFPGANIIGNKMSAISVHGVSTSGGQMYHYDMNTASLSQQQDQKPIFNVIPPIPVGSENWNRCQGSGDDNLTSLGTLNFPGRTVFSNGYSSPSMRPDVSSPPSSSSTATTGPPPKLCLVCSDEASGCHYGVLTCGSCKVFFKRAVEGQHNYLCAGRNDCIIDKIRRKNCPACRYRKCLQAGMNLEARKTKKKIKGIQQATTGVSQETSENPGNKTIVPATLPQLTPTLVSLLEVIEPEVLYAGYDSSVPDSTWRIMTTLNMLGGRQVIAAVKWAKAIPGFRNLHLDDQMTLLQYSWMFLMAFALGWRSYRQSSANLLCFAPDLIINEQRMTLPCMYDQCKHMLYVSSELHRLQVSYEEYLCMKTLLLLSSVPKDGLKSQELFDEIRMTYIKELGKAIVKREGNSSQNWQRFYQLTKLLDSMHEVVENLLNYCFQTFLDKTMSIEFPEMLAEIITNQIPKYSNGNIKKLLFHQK
Sequence of Androgen receptor (Homo sapiens) (P10275 whole entry, looked up): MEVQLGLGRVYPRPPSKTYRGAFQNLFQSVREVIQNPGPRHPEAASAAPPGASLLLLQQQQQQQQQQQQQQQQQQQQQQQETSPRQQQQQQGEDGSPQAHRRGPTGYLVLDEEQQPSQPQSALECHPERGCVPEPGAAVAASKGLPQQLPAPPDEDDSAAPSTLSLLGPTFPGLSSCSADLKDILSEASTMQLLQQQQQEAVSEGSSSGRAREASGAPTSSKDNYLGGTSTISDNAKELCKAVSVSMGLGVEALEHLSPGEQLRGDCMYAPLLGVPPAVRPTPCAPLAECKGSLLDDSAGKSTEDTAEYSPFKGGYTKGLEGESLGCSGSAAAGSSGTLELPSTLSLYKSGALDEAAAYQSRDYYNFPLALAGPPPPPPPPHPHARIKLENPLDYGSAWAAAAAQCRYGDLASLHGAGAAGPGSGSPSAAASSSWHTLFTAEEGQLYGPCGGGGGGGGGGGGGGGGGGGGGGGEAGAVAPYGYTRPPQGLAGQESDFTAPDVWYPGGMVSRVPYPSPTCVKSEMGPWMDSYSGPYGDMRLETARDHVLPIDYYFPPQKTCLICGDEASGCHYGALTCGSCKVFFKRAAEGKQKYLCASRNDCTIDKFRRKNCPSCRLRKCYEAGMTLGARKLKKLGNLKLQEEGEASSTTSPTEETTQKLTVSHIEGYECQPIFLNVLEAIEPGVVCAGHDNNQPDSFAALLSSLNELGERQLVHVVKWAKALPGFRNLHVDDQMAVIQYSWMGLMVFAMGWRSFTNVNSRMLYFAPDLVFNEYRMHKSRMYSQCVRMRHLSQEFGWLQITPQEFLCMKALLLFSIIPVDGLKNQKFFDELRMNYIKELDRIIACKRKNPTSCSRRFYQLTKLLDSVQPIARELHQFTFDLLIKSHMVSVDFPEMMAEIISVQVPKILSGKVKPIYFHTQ

Turning to `NCc1cccc(C2CCN(C(=O)c3ccc(C#Cc4ccccc4F)o3)CC2)c1`, the outcome in assay [1] was inactive. Also, the Potency entry in assay [2], in assay [3], in [4], in assay [5] and in [8] was “inactive” each time. Also, the Potency was 17.2 µM (active) in assay [6] and 21.9 µM (active) in assay [7].

Regarding `Nc1nc(/C(=C/CC(=O)O)C(=O)N[C@@H]2C(=O)N3C(C(=O)O)=CCS[C@H]23)cs1`, the result in assay [1], in assay [9], in [10] and in [11] was inactive. In addition, the Potency entry in assay [3], in assay [4], in assay [5], in assay [12], in assay [13] and in [14] was “inactive” in each case. Besides, the Potency entry in assay [6], in [15], in assay [16], in [7] and in assay [17] was “inactive” in each case.

For `CC(C)=CCC/C(C)=C/CC/C(C)=C/CC/C=C(\C)CC/C=C(\C)CCC=C(C)C`, the compound was classed as inactive in [1] and in assay [10]. Besides, the Potency entry in assay [2], in [3], in [4], in [5], in assay [12] and in assay [13] was “inactive” throughout. In addition, the Potency result in [14], in [6], in assay [15], in assay [16], in assay [7] and in [17] was “inactive” throughout.

In the case of `CC[C@@]1([C@@H]2O[C@@H]([C@H]3O[C@@](O)(CO)[C@H](C)C[C@@H]3C)C[C@@H]2C)CC[C@H]([C@]2(C)CC[C@]3(C[C@H](O)[C@@H](C)[C@@H]([C@@H](C)[C@@H](OC)[C@H](C)C(=O)O)O3)O2)O1` (stereo in doubt), the result in [1], in assay [10] and in [11] was inactive. In addition, the Potency entry in assay [2], in assay [4], in assay [5] and in assay [14] was “inactive” throughout. Also, the Potency is 473 nM (active) and 531 nM (active) in [6]; 376 nM (active) and 531 nM (active) in [15]; 531 nM (active) and 596 nM (active) in assay [16].

For `CCN(CC)CCn1c(=O)c(Cc2ccc(OC)cc2)nc2ccccc21`, the call in assay [1], in [10] and in assay [11] was inactive. Further, the Potency entry in assay [2], in assay [3], in assay [4], in assay [5], in [12] and in assay [13] was “inactive” throughout. In addition, the Potency entry in [14], in assay [7], in assay [18], in assay [19], in [8] and in assay [17] was “inactive” throughout. Besides, the Potency entry in assay [20] is “inactive”. Besides, the Potency in [6] was 26.6 µM (active).

`CC1CCCCN1CCCOC(=O)c1ccccc1` (stereo not drawn): the outcome in assay [1], in assay [9], in assay [10] and in assay [11] was inactive. For the same compound, the Potency entry in [3], in assay [4], in [5], in assay [12], in assay [13] and in assay [14] was “inactive” in each case. In addition, the Potency result in assay [7] and in [17] was “inactive” in each case.

As to `C1CCc2nnnn2CC1`, the compound was classed as inactive in [1], in [10] and in assay [11]. Also, the Potency entry in assay [2], in assay [3], in assay [4], in assay [5], in [14] and in assay [15] was “inactive” in each case. Besides, the Potency result in [16], in [7] and in assay [17] was “inactive” in each case.

The values are drawn from PubChem BioAssay (Tox21).
